# Reference: article PMC7862700, “An all-to-all approach to the identification of sequence-specific readers for epigenetic DNA modifications on cytosine”
# Experiments:
# Experiment in all cases: DAPPL (digital affinity profiling via proximity ligation, sequencing); 10 mM Tris-HCl pH 7.5, 50 mM NaCl, 1 mM DTT, 4% glycerol, room temperature, 30 min; GST-TFs on glutathione beads, 16-mer random dsDNA library, 0.1% formaldehyde crosslink after washing; high values mean tight binding
# FLI1 = biological target: T1, FLI1 (Homo sapiens, UniProt Q01543 1-452); details: protein: recombinant; tags: N-terminal GST; dsDNA, one strand shown
# T1 sequence: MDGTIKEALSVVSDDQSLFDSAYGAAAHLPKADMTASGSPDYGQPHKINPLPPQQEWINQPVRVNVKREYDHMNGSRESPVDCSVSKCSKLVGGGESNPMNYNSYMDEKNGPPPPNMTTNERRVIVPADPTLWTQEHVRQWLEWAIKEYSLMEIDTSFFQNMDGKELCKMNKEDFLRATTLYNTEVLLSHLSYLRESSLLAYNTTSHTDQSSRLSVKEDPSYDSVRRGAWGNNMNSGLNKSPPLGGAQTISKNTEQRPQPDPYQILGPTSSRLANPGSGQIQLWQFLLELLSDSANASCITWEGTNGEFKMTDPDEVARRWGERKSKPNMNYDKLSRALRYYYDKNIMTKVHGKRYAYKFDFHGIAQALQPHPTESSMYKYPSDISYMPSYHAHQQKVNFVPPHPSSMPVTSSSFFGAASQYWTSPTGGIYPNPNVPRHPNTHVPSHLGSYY
# Method in brief: (§1)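 A tag-only sample was pooled with DNA-barcoded human transcription factors that had been expressed in yeast as GST fusions and captured on glutathione beads. The pools were incubated for 30 min at room temperature with 200 nmole of a random double-stranded 16-mer DNA library in Tris/NaCl/DTT/glycerol buffer, then washed, crosslinked with 0.1% formaldehyde, proximity-ligated (BsaI/T4 ligase, 1 h, 37 °C), PCR-amplified and sequenced on an Illumina NextSeq500. Binding signal is each hexamer's read frequency for a factor divided by its frequency for the tag-only sample.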
# ELK1 = biological target: T2, ELK1 (Homo sapiens, UniProt P19419 1-428); details: protein: recombinant; tags: N-terminal GST; dsDNA, one strand shown
# T2 sequence: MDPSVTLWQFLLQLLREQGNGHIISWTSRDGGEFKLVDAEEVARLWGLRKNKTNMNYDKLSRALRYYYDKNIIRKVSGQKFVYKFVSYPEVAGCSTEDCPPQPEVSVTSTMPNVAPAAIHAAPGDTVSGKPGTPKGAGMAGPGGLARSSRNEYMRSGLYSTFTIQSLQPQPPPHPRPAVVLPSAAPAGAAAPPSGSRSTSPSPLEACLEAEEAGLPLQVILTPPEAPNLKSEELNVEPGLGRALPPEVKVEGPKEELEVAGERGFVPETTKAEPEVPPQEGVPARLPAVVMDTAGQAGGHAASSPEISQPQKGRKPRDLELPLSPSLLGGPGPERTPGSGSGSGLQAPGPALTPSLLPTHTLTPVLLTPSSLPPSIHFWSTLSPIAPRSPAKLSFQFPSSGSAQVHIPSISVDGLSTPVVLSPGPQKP
# Method in brief: as §1
# GABPA = biological target: T3, GABPA (Homo sapiens, UniProt Q06546 1-454); details: protein: recombinant; tags: N-terminal GST; dsDNA, one strand shown
# T3 sequence: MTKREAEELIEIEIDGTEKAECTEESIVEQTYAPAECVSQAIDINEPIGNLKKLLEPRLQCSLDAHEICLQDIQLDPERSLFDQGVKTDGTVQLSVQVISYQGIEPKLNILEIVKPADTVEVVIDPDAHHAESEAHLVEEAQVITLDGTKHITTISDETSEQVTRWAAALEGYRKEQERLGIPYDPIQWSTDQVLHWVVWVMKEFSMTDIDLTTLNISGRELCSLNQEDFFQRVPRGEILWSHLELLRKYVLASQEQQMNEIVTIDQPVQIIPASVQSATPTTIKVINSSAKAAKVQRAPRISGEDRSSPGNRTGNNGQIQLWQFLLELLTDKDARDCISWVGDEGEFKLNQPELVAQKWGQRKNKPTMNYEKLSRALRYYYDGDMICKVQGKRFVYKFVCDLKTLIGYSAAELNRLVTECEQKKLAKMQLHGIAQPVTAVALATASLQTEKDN
# Method in brief: as §1
# ERG = biological target: T4, ERG (Homo sapiens, UniProt P11308 1-479); details: protein: recombinant; tags: N-terminal GST; dsDNA, one strand shown
# T4 sequence: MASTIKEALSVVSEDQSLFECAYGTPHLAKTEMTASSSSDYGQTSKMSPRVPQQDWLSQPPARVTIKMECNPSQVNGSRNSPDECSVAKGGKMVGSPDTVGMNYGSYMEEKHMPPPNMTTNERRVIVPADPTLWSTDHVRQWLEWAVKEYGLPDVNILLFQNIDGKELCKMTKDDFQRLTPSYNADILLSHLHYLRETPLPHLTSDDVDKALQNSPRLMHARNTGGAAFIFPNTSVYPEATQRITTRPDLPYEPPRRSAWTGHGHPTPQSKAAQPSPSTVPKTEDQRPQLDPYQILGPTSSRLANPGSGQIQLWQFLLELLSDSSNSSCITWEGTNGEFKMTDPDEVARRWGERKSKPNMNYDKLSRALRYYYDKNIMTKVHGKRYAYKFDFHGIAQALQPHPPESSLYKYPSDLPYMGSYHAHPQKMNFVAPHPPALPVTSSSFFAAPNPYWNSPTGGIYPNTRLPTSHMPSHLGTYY
# Method in brief: as §1
# ELF1 = ELF1 (Homo sapiens, UniProt P32519 1-619); details: protein: recombinant; tags: N-terminal GST; dsDNA, one strand shown
# Method in brief: as §1
# EHF = biological target: T5, EHF (Homo sapiens, UniProt Q9NZC4 1-300); details: protein: recombinant; tags: N-terminal GST; dsDNA, one strand shown
# T5 sequence: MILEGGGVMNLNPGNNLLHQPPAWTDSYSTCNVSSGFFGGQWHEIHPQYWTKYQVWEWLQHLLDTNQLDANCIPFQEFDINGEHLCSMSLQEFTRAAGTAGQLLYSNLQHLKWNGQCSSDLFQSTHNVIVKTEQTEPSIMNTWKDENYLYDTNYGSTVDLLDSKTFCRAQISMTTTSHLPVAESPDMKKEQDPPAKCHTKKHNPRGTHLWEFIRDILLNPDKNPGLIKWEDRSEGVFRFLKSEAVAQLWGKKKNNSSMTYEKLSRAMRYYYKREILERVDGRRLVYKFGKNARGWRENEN
# Method in brief: as §1
# SPI1 = SPI1 (Homo sapiens, UniProt P17947 1-270); details: protein: recombinant; tags: N-terminal GST; dsDNA, one strand shown
# Method in brief: as §1
# SPIB = SPIB (Homo sapiens, UniProt Q01892 1-262); details: protein: recombinant; tags: N-terminal GST; dsDNA, one strand shown
# Method in brief: as §1
# ELK3 = biological target: T6, ELK3 (Homo sapiens, UniProt P41970 1-407); details: protein: recombinant; tags: N-terminal GST; dsDNA, one strand shown
# T6 sequence: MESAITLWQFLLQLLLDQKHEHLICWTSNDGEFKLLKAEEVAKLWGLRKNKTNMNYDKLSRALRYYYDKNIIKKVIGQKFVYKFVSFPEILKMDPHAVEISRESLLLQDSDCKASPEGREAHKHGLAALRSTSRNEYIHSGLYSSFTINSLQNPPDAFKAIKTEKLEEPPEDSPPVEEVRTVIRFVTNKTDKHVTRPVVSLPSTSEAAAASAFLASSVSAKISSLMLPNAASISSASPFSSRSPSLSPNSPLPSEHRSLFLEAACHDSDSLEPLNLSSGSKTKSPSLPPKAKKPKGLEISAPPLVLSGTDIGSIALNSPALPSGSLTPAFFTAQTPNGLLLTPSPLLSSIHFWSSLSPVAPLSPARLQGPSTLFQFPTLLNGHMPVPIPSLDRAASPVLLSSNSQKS
# Method in brief: as §1
# FEV = biological target: T7, FEV (Homo sapiens, UniProt Q99581 1-238); details: protein: recombinant; tags: N-terminal GST; dsDNA, one strand shown
# T7 sequence: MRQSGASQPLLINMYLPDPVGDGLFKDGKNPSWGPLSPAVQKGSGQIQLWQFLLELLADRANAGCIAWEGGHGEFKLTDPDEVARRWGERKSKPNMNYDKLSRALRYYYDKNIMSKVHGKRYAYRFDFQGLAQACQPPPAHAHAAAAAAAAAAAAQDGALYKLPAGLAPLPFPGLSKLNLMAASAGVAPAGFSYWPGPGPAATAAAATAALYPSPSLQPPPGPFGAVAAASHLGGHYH
# Method in brief: as §1
# ETV5 = ETV5 (Homo sapiens, UniProt P41161 1-510); details: protein: recombinant; tags: N-terminal GST; dsDNA, one strand shown
# Method in brief: as §1
# HSF1 = HSF1 (Homo sapiens, UniProt Q00613 1-529); details: protein: recombinant; tags: N-terminal GST; chain copies: 3; dsDNA, one strand shown
# Method in brief: as §1
# SPIC = biological target: T8, SPIC (Homo sapiens, UniProt Q8N5J4 1-248); details: protein: recombinant; tags: N-terminal GST; dsDNA, one strand shown
# T8 sequence: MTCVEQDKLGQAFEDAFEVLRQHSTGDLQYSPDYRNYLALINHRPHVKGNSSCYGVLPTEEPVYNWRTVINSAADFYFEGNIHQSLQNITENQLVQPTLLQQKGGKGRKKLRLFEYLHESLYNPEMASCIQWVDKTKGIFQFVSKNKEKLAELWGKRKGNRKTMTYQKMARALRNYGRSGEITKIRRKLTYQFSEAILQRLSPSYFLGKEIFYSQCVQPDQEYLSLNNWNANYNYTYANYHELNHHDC
# Method in brief: as §1
# ELF4 = ELF4 (Homo sapiens, UniProt Q99607 1-663); details: protein: recombinant; tags: N-terminal GST; dsDNA, one strand shown
# Method in brief: as §1
# ELK4 = biological target: T9, ELK4 (Homo sapiens, UniProt P28324-2 1-405); details: protein: recombinant; tags: N-terminal GST; dsDNA, one strand shown
# T9 sequence: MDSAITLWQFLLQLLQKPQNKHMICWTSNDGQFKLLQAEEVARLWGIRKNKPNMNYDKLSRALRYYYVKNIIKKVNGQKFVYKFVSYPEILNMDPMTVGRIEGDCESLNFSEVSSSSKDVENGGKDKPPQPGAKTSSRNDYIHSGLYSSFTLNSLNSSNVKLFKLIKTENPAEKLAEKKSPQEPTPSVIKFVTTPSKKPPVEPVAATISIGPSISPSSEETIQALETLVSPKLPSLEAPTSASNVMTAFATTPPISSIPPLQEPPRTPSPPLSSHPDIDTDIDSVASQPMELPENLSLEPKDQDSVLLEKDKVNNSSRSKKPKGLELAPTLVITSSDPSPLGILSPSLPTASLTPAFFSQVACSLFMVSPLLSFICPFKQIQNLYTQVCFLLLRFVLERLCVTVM
# Method in brief: as §1
# ETV2 = biological target: T10, ETV2 (Homo sapiens, UniProt O00321 1-342); details: protein: recombinant; tags: N-terminal GST; dsDNA, one strand shown
# T10 sequence: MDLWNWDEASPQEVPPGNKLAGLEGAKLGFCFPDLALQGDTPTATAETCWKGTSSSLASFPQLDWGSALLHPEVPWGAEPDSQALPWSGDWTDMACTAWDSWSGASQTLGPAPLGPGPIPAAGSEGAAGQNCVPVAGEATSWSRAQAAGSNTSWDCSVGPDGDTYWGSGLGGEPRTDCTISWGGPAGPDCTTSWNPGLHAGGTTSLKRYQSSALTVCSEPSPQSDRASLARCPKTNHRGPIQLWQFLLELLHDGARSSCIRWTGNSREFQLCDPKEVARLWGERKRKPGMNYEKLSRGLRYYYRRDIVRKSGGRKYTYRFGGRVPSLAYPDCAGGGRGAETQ
# Method in brief: as §1
# ELF3 = biological target: T11, ELF3 (Homo sapiens, UniProt P78545 1-371); details: protein: recombinant; tags: N-terminal GST; dsDNA, one strand shown
# T11 sequence: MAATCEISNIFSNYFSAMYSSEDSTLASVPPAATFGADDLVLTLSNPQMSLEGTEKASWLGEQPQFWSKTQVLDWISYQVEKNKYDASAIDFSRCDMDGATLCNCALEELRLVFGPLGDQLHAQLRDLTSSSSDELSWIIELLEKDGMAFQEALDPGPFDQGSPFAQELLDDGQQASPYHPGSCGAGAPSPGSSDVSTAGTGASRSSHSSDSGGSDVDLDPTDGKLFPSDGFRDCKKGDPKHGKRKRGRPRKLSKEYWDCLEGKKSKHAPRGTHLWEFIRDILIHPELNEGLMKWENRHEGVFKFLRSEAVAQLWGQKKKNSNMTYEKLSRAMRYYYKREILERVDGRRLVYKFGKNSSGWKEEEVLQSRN
# Method in brief: as §1
# CRX = CRX (Homo sapiens, UniProt O43186 1-299); details: protein: recombinant; tags: N-terminal GST; dsDNA, one strand shown
# Method in brief: as §1
# ETV1 = ETV1 (Homo sapiens, UniProt P50549 1-477); details: protein: recombinant; tags: N-terminal GST; dsDNA, one strand shown
# Method in brief: as §1
# Chain of CRX (O43186 whole entry): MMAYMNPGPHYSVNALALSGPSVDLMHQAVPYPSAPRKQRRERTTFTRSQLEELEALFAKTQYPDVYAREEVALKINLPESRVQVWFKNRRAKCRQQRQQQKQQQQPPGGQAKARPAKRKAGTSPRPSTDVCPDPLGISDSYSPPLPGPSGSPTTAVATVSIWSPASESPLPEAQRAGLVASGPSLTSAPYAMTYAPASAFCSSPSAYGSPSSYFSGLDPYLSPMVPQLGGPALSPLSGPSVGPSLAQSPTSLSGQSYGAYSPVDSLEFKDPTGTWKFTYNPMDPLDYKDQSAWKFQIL
# Chain of ETV1 (P50549 whole entry): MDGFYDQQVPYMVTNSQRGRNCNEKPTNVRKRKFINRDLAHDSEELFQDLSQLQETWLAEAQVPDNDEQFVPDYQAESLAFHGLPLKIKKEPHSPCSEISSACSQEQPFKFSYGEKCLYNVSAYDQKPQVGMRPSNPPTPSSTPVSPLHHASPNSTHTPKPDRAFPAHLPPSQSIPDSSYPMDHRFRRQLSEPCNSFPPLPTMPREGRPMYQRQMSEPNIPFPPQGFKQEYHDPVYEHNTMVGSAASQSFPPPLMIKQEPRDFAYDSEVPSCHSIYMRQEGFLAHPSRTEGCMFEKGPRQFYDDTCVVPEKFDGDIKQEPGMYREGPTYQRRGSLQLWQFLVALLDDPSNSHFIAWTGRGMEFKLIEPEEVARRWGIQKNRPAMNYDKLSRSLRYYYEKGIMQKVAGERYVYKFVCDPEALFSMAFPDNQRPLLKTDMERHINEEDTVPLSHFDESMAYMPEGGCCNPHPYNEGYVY
# Chain of ETV5 (P41161 whole entry): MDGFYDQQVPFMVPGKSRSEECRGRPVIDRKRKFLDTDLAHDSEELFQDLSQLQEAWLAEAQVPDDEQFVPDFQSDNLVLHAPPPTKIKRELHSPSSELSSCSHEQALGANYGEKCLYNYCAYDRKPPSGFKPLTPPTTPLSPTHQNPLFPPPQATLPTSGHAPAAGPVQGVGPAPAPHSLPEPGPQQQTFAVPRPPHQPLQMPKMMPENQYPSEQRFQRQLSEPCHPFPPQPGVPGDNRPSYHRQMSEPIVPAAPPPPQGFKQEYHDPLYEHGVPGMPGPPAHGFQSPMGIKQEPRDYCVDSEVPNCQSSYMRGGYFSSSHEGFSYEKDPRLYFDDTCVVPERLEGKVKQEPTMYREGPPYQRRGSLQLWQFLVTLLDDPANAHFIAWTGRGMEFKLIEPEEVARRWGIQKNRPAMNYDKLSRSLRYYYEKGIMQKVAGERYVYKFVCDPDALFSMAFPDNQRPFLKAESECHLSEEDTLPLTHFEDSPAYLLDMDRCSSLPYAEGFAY
# Chain of SPIB (Q01892 whole entry): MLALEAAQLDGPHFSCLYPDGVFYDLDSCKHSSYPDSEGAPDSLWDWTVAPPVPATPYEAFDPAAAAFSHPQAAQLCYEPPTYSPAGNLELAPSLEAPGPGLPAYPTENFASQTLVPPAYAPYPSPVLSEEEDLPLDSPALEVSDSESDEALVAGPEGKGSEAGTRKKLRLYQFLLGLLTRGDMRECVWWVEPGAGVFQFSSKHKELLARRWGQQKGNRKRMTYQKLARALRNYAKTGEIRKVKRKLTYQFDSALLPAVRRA
# Chain of ELF1 (P32519 whole entry): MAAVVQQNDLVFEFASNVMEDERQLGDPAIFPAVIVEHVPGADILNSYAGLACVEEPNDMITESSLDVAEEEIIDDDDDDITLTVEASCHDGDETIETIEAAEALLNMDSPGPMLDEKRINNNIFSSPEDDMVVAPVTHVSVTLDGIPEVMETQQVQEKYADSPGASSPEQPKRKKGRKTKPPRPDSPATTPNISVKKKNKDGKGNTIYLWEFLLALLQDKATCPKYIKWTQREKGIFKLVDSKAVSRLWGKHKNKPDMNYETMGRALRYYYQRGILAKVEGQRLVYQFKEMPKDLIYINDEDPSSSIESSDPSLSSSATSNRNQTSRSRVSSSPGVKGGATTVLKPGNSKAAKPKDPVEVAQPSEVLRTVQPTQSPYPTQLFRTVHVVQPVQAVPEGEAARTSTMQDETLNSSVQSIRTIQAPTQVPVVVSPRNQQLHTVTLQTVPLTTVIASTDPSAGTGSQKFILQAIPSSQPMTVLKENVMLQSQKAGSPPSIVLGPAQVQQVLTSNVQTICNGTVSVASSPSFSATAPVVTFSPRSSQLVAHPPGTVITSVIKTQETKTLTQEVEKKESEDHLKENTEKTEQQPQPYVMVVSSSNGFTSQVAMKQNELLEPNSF
# Chain of HSF1 (Q00613 whole entry): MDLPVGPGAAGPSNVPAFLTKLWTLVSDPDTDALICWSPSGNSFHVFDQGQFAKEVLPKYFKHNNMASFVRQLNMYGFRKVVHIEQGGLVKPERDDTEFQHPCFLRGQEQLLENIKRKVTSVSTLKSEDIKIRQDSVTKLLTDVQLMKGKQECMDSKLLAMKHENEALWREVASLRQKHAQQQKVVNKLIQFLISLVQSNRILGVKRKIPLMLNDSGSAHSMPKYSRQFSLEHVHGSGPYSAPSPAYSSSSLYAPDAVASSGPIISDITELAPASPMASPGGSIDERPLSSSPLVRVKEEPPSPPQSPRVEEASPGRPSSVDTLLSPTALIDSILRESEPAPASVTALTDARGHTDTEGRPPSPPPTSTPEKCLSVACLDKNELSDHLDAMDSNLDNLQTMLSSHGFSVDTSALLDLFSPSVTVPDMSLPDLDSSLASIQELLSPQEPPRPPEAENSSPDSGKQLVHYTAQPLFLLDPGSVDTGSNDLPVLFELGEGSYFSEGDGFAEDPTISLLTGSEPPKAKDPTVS
# Chain of ELF4 (Q99607 whole entry): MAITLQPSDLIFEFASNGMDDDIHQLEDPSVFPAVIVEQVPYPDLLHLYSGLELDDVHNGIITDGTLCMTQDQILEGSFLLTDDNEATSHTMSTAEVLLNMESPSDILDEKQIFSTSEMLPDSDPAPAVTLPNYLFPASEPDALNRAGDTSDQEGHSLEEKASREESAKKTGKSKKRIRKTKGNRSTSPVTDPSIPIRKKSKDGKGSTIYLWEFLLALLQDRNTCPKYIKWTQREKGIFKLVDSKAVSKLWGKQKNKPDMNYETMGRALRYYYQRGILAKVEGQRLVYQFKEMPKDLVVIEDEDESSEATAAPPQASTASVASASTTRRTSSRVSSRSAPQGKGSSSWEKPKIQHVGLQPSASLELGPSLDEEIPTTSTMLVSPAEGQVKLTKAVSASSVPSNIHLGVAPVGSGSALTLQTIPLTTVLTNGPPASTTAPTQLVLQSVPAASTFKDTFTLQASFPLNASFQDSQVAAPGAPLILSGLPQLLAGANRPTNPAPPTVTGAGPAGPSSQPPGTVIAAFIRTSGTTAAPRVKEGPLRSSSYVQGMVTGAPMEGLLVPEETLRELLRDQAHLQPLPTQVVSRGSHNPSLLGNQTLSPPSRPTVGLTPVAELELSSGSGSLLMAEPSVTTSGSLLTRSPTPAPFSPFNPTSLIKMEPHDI
sequence,measurement,setting,value
TGTATT,binding signal,FLI1,"1.38 fold enrichment (6-mer frequency, TF over GST control)"
same,binding signal,ELK1,"1.31 fold enrichment (6-mer frequency, TF over GST control)"
same,binding signal,GABPA,"1.33 fold enrichment (6-mer frequency, TF over GST control)"
same,binding signal,ERG,"1.32 fold enrichment (6-mer frequency, TF over GST control)"
same,binding signal,ELF1,"1.37 fold enrichment (6-mer frequency, TF over GST control)"
same,binding signal,EHF,"1.34 fold enrichment (6-mer frequency, TF over GST control)"
same,binding signal,SPI1,"1.28 fold enrichment (6-mer frequency, TF over GST control)"
same,binding signal,SPIB,"1.28 fold enrichment (6-mer frequency, TF over GST control)"
same,binding signal,ELK3,"1.43 fold enrichment (6-mer frequency, TF over GST control)"
same,binding signal,FEV,"1.34 fold enrichment (6-mer frequency, TF over GST control)"
same,binding signal,ETV5,"1.33 fold enrichment (6-mer frequency, TF over GST control)"
same,binding signal,HSF1,"1.3 fold enrichment (6-mer frequency, TF over GST control)"
same,binding signal,SPIC,"1.4 fold enrichment (6-mer frequency, TF over GST control)"
same,binding signal,ELF4,"1.36 fold enrichment (6-mer frequency, TF over GST control)"
same,binding signal,ELK4,"1.33 fold enrichment (6-mer frequency, TF over GST control)"
same,binding signal,ETV2,"1.32 fold enrichment (6-mer frequency, TF over GST control)"
same,binding signal,ELF3,"1.24 fold enrichment (6-mer frequency, TF over GST control)"
same,binding signal,CRX,"1.56 fold enrichment (6-mer frequency, TF over GST control)"
same,binding signal,ETV1,"1.4 fold enrichment (6-mer frequency, TF over GST control)"
